# Laboratory results taken from publication PMC7862700, “An all-to-all approach to the identification of sequence-specific readers for epigenetic DNA modifications on cytosine”.
# How the values were obtained:
# Experiment in all cases: DAPPL (digital affinity profiling via proximity ligation, sequencing); 10 mM Tris-HCl pH 7.5, 50 mM NaCl, 1 mM DTT, 4% glycerol, room temperature, 30 min; GST-TFs on glutathione beads, 16-mer random dsDNA library, 0.1% formaldehyde crosslink after washing; high values mean tight binding
# FEV = target: T1, FEV (Homo sapiens, UniProt Q99581 1-238); details: protein: recombinant; tags: N-terminal GST; dsDNA, one strand shown
# T1 sequence: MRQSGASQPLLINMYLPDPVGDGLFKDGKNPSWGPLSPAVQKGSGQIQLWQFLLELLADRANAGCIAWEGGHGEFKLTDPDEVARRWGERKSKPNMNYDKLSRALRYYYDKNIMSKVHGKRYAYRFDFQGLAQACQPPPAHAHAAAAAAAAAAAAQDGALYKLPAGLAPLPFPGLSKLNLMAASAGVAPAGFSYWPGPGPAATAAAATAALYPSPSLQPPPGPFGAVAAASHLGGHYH
# Procedure, shortened: (§1)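 Binding signal is given per hexamer as its read frequency for a factor divided by its frequency in the tag-only sample. GST-fused human transcription factors were expressed in yeast, captured on glutathione beads, barcoded with DNA and pooled with that sample, then incubated with 200 nmole of a 16-mer random double-stranded DNA library in Tris/NaCl/DTT/glycerol buffer for 30 min at room temperature. The pools were then washed, crosslinked, proximity-ligated, amplified by PCR and sequenced on an Illumina NextSeq500.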
# ETV5 = ETV5 (Homo sapiens, UniProt P41161 1-510); details: protein: recombinant; tags: N-terminal GST; dsDNA, one strand shown
# ETV5, sequence (P41161 whole entry): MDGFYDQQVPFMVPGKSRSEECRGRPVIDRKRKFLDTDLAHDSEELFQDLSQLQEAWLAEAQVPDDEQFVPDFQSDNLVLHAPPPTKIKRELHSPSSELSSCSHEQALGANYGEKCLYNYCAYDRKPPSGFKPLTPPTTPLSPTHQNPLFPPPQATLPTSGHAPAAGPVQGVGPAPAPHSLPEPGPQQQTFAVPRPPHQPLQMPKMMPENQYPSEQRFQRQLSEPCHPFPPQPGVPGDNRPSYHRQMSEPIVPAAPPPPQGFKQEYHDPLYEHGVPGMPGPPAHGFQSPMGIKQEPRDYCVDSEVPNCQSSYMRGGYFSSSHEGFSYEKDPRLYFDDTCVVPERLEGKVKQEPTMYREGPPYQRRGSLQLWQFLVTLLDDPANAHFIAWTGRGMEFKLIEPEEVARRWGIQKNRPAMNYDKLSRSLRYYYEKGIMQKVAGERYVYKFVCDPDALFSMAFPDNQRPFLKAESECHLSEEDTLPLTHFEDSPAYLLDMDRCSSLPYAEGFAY
# Procedure, shortened: as §1
# HSF1 = HSF1 (Homo sapiens, UniProt Q00613 1-529); details: protein: recombinant; tags: N-terminal GST; chain copies: 3; dsDNA, one strand shown
# HSF1, sequence (Q00613 whole entry): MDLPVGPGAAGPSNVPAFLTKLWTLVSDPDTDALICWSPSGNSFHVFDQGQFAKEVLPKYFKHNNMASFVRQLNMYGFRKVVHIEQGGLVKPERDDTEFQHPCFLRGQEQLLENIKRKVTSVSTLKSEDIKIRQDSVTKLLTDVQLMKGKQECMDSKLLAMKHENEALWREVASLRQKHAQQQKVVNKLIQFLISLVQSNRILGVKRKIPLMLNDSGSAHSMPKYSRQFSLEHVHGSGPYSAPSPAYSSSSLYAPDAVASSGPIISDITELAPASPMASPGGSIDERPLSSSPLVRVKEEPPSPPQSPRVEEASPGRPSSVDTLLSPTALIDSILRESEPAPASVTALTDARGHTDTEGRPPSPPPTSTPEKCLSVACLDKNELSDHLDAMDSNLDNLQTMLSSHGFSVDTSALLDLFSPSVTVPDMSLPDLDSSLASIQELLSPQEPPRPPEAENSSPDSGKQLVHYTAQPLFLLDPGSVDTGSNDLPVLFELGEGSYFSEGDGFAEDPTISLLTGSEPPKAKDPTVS
# Procedure, shortened: as §1
# SPIC = target: T2, SPIC (Homo sapiens, UniProt Q8N5J4 1-248); details: protein: recombinant; tags: N-terminal GST; dsDNA, one strand shown
# T2 sequence: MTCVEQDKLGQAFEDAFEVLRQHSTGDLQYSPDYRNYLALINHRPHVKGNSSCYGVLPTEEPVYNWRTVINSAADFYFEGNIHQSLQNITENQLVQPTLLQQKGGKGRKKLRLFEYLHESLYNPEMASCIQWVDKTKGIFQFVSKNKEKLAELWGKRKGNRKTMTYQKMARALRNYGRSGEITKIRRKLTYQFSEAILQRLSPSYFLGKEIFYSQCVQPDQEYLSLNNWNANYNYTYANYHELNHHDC
# Procedure, shortened: as §1
# ELF4 = ELF4 (Homo sapiens, UniProt Q99607 1-663); details: protein: recombinant; tags: N-terminal GST; dsDNA, one strand shown
# ELF4, sequence (Q99607 whole entry): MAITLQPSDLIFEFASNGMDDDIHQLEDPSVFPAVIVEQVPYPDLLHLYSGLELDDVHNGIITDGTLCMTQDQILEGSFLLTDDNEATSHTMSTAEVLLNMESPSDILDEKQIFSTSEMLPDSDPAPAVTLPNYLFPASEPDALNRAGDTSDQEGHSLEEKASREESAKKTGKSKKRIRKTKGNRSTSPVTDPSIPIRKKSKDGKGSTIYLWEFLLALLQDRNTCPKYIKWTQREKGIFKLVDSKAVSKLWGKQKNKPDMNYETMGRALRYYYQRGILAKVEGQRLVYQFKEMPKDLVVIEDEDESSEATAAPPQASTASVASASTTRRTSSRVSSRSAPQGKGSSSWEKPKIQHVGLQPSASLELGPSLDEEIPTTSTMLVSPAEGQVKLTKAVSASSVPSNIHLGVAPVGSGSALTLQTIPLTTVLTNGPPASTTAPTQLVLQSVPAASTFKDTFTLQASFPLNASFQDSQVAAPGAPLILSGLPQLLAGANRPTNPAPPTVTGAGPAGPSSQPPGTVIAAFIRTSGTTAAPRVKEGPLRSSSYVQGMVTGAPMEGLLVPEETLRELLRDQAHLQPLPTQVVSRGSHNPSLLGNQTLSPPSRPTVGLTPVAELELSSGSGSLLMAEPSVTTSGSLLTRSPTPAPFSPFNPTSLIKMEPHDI
# Procedure, shortened: as §1
# ELK4 = target: T3, ELK4 (Homo sapiens, UniProt P28324-2 1-405); details: protein: recombinant; tags: N-terminal GST; dsDNA, one strand shown
# T3 sequence: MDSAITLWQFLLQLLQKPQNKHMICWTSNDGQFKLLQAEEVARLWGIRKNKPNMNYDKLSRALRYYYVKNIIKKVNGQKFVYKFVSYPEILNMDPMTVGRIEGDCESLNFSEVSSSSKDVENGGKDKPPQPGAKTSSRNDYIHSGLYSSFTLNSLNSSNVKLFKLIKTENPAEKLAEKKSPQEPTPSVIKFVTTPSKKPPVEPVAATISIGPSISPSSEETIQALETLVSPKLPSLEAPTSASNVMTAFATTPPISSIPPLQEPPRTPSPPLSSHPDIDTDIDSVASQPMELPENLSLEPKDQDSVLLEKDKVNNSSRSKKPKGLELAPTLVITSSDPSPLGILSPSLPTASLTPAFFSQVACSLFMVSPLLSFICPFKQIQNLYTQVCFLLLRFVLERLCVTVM
# Procedure, shortened: as §1
# ETV2 = target: T4, ETV2 (Homo sapiens, UniProt O00321 1-342); details: protein: recombinant; tags: N-terminal GST; dsDNA, one strand shown
# T4 sequence: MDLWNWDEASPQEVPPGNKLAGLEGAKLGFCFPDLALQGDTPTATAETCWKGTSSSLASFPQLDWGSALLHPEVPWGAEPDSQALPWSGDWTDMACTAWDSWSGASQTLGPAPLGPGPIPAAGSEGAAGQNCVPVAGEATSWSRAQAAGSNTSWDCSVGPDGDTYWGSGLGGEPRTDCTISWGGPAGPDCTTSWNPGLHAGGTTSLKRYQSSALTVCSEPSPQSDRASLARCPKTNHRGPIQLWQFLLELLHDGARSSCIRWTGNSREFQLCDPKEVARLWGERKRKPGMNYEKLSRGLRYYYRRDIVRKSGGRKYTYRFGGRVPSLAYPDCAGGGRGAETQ
# Procedure, shortened: as §1
# ELF3 = target: T5, ELF3 (Homo sapiens, UniProt P78545 1-371); details: protein: recombinant; tags: N-terminal GST; dsDNA, one strand shown
# T5 sequence: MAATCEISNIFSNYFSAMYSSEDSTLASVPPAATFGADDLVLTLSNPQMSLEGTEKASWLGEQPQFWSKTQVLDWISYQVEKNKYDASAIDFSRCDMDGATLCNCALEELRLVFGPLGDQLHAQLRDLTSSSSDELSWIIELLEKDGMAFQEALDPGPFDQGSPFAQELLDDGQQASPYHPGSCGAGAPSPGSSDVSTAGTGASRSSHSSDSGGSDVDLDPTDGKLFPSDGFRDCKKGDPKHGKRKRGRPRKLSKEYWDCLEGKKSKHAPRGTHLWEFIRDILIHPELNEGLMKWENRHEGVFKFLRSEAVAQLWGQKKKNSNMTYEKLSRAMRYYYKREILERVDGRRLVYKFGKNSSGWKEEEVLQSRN
# Procedure, shortened: as §1
# CRX = CRX (Homo sapiens, UniProt O43186 1-299); details: protein: recombinant; tags: N-terminal GST; dsDNA, one strand shown
# CRX, sequence (O43186 whole entry): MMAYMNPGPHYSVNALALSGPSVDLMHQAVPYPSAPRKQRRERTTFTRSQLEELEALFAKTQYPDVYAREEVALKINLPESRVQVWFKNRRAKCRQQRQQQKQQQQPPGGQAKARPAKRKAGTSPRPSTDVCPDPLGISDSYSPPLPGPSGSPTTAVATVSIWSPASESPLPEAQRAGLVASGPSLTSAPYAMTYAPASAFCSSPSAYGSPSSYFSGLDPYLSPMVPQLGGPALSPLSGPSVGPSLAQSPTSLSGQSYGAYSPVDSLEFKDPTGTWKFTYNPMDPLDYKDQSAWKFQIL
# Procedure, shortened: as §1
# ETV1 = ETV1 (Homo sapiens, UniProt P50549 1-477); details: protein: recombinant; tags: N-terminal GST; dsDNA, one strand shown
# ETV1, sequence (P50549 whole entry): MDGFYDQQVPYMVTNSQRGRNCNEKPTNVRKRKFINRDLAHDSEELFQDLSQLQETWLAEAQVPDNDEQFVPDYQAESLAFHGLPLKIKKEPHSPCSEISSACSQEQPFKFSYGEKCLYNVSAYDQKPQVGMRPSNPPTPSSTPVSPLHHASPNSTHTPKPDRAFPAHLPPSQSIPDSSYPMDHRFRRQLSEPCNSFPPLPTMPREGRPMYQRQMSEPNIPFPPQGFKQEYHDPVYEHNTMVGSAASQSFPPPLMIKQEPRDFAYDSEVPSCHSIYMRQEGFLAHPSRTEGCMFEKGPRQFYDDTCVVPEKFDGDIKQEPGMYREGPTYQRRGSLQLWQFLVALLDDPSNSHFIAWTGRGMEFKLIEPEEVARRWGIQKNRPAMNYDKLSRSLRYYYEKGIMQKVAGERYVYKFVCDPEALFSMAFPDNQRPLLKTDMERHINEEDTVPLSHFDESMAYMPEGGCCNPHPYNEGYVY
# Procedure, shortened: as §1
# ERF = target: T6, ERF (Homo sapiens, UniProt P50548 1-548); details: protein: recombinant; tags: N-terminal GST; dsDNA, one strand shown
# T6 sequence: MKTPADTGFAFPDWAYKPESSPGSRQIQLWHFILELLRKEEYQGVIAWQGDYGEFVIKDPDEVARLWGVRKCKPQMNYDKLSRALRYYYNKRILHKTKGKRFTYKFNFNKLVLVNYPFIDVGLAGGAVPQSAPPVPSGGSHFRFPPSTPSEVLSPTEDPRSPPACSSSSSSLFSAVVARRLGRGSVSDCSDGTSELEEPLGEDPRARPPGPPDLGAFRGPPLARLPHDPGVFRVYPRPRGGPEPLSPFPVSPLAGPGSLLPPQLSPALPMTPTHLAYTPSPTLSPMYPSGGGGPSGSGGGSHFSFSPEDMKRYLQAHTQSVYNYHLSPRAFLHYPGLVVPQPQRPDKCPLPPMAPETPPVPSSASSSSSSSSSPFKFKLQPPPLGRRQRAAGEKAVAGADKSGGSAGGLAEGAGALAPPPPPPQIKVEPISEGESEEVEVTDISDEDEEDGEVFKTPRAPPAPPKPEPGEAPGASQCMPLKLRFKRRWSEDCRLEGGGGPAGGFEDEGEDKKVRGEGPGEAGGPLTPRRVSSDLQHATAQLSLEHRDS
# Procedure, shortened: as §1
# ETV3L = target: T7, ETV3L (Homo sapiens, UniProt Q6ZN32 1-361); details: protein: recombinant; tags: N-terminal GST; dsDNA, one strand shown
# T7 sequence: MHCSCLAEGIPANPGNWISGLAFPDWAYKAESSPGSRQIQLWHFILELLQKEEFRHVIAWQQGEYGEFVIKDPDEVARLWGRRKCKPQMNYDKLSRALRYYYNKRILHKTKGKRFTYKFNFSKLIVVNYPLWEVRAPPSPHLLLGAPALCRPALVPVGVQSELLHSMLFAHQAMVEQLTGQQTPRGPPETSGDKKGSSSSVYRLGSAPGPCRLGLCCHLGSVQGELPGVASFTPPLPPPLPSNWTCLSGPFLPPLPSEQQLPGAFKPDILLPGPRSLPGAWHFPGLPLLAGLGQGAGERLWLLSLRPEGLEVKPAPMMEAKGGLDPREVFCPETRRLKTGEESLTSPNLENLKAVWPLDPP
# Procedure, shortened: as §1
# ETS2 = target: T8, ETS2 (Homo sapiens, UniProt P15036 1-469); details: protein: recombinant; tags: N-terminal GST; dsDNA, one strand shown
# T8 sequence: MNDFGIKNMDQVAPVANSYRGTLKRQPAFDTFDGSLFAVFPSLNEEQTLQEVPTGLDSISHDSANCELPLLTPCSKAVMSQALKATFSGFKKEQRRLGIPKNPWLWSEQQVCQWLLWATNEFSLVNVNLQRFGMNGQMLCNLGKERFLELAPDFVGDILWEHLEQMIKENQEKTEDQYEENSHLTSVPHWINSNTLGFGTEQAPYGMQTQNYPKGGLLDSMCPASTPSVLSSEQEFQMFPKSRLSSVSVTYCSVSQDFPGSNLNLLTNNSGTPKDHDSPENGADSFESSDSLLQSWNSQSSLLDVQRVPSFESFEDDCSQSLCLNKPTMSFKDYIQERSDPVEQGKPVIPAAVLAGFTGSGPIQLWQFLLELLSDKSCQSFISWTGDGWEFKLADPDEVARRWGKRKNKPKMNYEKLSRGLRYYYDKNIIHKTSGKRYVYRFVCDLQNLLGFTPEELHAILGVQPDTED
# Procedure, shortened: as §1
# SPDEF = target: T9, SPDEF (Homo sapiens, UniProt O95238 1-335); details: protein: recombinant; tags: N-terminal GST; dsDNA, one strand shown
# T9 sequence: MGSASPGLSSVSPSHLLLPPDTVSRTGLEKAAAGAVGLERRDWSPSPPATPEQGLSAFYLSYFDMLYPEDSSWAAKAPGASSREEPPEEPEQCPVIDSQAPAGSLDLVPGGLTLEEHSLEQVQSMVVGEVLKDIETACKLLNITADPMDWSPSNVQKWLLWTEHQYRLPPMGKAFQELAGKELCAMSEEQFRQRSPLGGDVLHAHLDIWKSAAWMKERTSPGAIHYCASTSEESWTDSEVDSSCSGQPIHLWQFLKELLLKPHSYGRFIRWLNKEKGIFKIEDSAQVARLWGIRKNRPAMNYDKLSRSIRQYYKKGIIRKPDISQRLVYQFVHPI
# Procedure, shortened: as §1
# ETV7 = target: T10, ETV7 (Homo sapiens, UniProt Q9Y603 1-341); details: protein: recombinant; tags: N-terminal GST; dsDNA, one strand shown
# T10 sequence: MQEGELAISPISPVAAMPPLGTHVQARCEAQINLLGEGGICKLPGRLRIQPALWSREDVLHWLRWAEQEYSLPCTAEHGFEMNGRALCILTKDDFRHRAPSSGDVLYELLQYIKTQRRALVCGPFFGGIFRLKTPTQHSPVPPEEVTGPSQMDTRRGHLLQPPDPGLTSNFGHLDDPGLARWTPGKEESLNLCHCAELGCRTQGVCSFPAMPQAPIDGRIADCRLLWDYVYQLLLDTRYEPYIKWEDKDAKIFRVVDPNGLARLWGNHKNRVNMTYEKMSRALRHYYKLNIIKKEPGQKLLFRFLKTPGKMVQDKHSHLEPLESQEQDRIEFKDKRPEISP
# Procedure, shortened: as §1
# ELF5 = target: T11, ELF5 (Homo sapiens, UniProt Q9UKW6-2 1-255); details: protein: recombinant; tags: N-terminal GST; dsDNA, one strand shown
# T11 sequence: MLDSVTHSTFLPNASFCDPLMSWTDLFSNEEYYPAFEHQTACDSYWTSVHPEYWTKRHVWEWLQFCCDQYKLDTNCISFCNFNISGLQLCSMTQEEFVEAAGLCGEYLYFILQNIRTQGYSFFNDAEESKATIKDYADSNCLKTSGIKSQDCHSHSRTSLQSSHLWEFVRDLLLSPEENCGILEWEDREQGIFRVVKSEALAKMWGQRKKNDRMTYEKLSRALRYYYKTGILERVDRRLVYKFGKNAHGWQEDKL
# Procedure, shortened: as §1
# ETV3 = target: T12, ETV3 (Homo sapiens, UniProt P41162-2 1-143); details: protein: recombinant; tags: N-terminal GST; dsDNA, one strand shown
# T12 sequence: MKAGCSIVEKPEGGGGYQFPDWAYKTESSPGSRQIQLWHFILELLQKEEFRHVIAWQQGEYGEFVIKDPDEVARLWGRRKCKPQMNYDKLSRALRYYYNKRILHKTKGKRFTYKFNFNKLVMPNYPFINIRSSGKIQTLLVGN
# Procedure, shortened: as §1
# ETV6 = ETV6 (Homo sapiens, UniProt P41212 1-452); details: protein: recombinant; tags: N-terminal GST; dsDNA, one strand shown
# ETV6, sequence (P41212 whole entry): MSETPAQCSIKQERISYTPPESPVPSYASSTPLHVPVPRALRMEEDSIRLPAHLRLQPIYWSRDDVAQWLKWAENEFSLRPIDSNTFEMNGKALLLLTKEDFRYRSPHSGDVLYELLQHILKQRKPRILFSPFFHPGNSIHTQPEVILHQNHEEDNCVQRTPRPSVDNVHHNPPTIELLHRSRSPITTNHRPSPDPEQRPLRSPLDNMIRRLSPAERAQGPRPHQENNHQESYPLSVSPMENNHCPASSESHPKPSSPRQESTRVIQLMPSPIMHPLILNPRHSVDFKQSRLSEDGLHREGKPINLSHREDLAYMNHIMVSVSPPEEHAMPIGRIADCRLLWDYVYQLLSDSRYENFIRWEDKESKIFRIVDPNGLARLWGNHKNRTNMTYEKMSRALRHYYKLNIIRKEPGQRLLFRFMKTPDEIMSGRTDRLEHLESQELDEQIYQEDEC
# Procedure, shortened: as §1
sequence,measurement,setting,value
CCATCT,binding signal,FEV,"1.27 fold enrichment (6-mer frequency, TF over GST control)"
same,binding signal,ETV5,"1.29 fold enrichment (6-mer frequency, TF over GST control)"
same,binding signal,HSF1,"1.31 fold enrichment (6-mer frequency, TF over GST control)"
same,binding signal,SPIC,"1.35 fold enrichment (6-mer frequency, TF over GST control)"
same,binding signal,ELF4,"1.25 fold enrichment (6-mer frequency, TF over GST control)"
same,binding signal,ELK4,"1.4 fold enrichment (6-mer frequency, TF over GST control)"
same,binding signal,ETV2,"1.39 fold enrichment (6-mer frequency, TF over GST control)"
same,binding signal,ELF3,"1.34 fold enrichment (6-mer frequency, TF over GST control)"
same,binding signal,CRX,"1.28 fold enrichment (6-mer frequency, TF over GST control)"
same,binding signal,ETV1,"1.34 fold enrichment (6-mer frequency, TF over GST control)"
same,binding signal,ERF,"1.41 fold enrichment (6-mer frequency, TF over GST control)"
same,binding signal,ETV3L,"1.35 fold enrichment (6-mer frequency, TF over GST control)"
same,binding signal,ETS2,"1.35 fold enrichment (6-mer frequency, TF over GST control)"
same,binding signal,SPDEF,"1.11 fold enrichment (6-mer frequency, TF over GST control)"
same,binding signal,ETV7,"1.33 fold enrichment (6-mer frequency, TF over GST control)"
same,binding signal,ELF5,"1.27 fold enrichment (6-mer frequency, TF over GST control)"
same,binding signal,ETV3,"1.25 fold enrichment (6-mer frequency, TF over GST control)"
same,binding signal,ETV6,"1.25 fold enrichment (6-mer frequency, TF over GST control)"
